Test results reported in PubChem BioAssay (NCATS).
Records with an inconclusive call do not appear. Activity calls are given as the source filed them. Calls follow the shape of the dose curve; as a rule, active = well fitted curve in the direction sought with a large enough effect; inconclusive = small, poorly fitted or top-dose-only effect, or another doubt; inactive = no such curve, though single readings can be large; an effect the other way counts as inactive or inconclusive.

Legend:
[1] = qHTS of pediatric cancer cell lines to identify multiple opportunities for drug repurposing: Primary screen for U-2 OS cells (AID 1347096); also: nearly all actives have a fitted effect of over 50% in size
Method in brief: (§1)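 Viability after 48 h compound treatment at 37C, 500-1,000 cells/well, read as ATP luminescence with CellTiter-Glo. Primary screens used 11-point (MIPE, 0.78 nM-46 µM) or 8-point (NPC, 0.59 nM-46 µM) final concentrations; follow-up screens used 11-point dilutions.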

[2] = qHTS of pediatric cancer cell lines to identify multiple opportunities for drug repurposing: Primary screen for Saos-2 cells (AID 1347097); also: nearly all actives have a fitted effect of over 40% in size; also: potency is read from the fitted curve at half-maximal effect
Method in brief: (§2)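 ATP-based luminescence (CellTiter-Glo) quantifies viability after a 48-hour exposure. Compounds are dosed across 8 or 11 final concentrations; DMSO and 2.3 µM bortezomib serve as controls.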

[3] = qHTS of pediatric cancer cell lines to identify multiple opportunities for drug repurposing: Primary screen for NB1643 cells (AID 1347099); also: nearly all actives have a fitted effect of over 50% in size; also: potency is read from the fitted curve at half-maximal effect
Method in brief: as §2

[4] = qHTS of pediatric cancer cell lines to identify multiple opportunities for drug repurposing: Primary screen for Rh18 cells (AID 1347102); also: nearly all actives have a fitted effect of over 65% in size
Method in brief: as §1

[5] = qHTS of pediatric cancer cell lines to identify multiple opportunities for drug repurposing: Primary screen for OHS-50 cells (AID 1347103); also: nearly all actives have a fitted effect of over 40% in size; also: potency is read from the fitted curve at half-maximal effect
Method in brief: (§3)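 Cells (500-1,000/well) rested 5 h, then received compounds for 48 h; metabolically active cells were measured by CellTiter-Glo luminescence. Final concentrations spanned up to 46 µM (MIPE, 11-point) or 0.59 nM-46 µM (NPC, 8-point) in primary screens, 11-point in follow-ups.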

[6] = qHTS of pediatric cancer cell lines to identify multiple opportunities for drug repurposing: Primary screen for RD cells (AID 1347104); also: nearly all actives have a fitted effect of over 55% in size; also: potency is read from the fitted curve at half-maximal effect
Method in brief: as §2

[7] = qHTS of pediatric cancer cell lines to identify multiple opportunities for drug repurposing: Primary screen for MG 63 (6-TG R) cells (AID 1347105); also: nearly all actives have a fitted effect of over 50% in size; also: potency is read from the fitted curve at half-maximal effect
Method in brief: as §2

[8] = qHTS of pediatric cancer cell lines to identify multiple opportunities for drug repurposing: Primary screen for control Hh wild type fibroblast cells (AID 1347106);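 also: series mostly up to about 46 µM; a drop in luminescence marks cytotoxicity and a rise apparent proliferation; nearly all actives have a fitted effect of over 55% in size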
Method in brief: as §1

[9] = qHTS of pediatric cancer cell lines to identify multiple opportunities for drug repurposing: Primary screen for Rh41 cells (AID 1347108);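 also: series mostly up to about 46 µM; luminescence drop marks cytotoxic hits; nearly all actives have a fitted effect of over 70% in size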
Method in brief: as §2

[10] = qHTS of pediatric cancer cell lines to identify multiple opportunities for drug repurposing: Primary screen for LAN-5 cells (AID 1347100); also: potency is read from the fitted curve at half-maximal effect
Method in brief: as §1

[11] = qHTS of pediatric cancer cell lines to identify multiple opportunities for drug repurposing: Primary screen for BT-12 cells (AID 1347101); also: nearly all actives have a fitted effect of over 25% in size
Method in brief: as §3

[12] = qHTS of pediatric cancer cell lines to identify multiple opportunities for drug repurposing: Primary screen for Rh30 cells (AID 1347107); also: series mostly up to about 46 µM; nearly all actives have a fitted effect of over 75% in size
Method in brief: as §1

[13] = qHTS of pediatric cancer cell lines to identify multiple opportunities for drug repurposing: Confirmatory screen for NB1643 cells (AID 1347109); also: potency is read from the fitted curve at half-maximal effect; nearly all actives have a fitted effect of over 45% in size
Method in brief: as §1

[14] = qHTS of pediatric cancer cell lines to identify multiple opportunities for drug repurposing: Confirmatory screen for A673 cells (AID 1347110);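 also: potency is read from the fitted curve at half-maximal effect; cells exposed to compound for 48 h before the viability read; nearly all actives have a fitted effect of over 65% in size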
Method in brief: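 Concentration-response curves came straight from titrations: 11 points (0.78 nM to 46 µM) for MIPE and several concentrations (0.59 nM to 46 µM) for NPC in primary, 11 points in follow-up. Readout: ATP luminescence at 48 h.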

[15] = qHTS of pediatric cancer cell lines to identify multiple opportunities for drug repurposing: Confirmatory screen for BT-12 cells (AID 1347112); also: nearly all actives have a fitted effect of over 55% in size; also: potency is read from the fitted curve at half-maximal effect
Method in brief: as §1

[16] = qHTS of pediatric cancer cell lines to identify multiple opportunities for drug repurposing: Confirmatory screen for DAOY cells (AID 1347114); also: nearly all actives have a fitted effect of over 65% in size; also: potency is read from the fitted curve at half-maximal effect
Method in brief: (§4)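 Viability measured as metabolically active cells via CellTiter-Glo luminescence following 48 hours of compound exposure, 11-point dilutions in confirmatory testing. 500-1,000 cells/well plated 5 hours before dosing; controls were DMSO and 2.3 µM bortezomib.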

[17] = qHTS of pediatric cancer cell lines to identify multiple opportunities for drug repurposing: Confirmatory screen for BT-37 cells (AID 1347117); also: nearly all actives have a fitted effect of over 55% in size; also: potency is read from the fitted curve at half-maximal effect
Method in brief: as §1

[18] = qHTS of pediatric cancer cell lines to identify multiple opportunities for drug repurposing: Confirmatory screen for TC32 cells (AID 1347118);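 also: potency is read from the fitted curve at half-maximal effect; cells exposed to compound for 48 h before the read; nearly all actives have a fitted effect of over 65% in size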
Method in brief: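 Luminescent CellTiter-Glo read-out of metabolically active TC32 cells after 48 h compound exposure. Primary: MIPE 11-point, 0.78 nM–46 µM; NPC 8-point, 0.59 nM–46 µM. Confirmatory: 11-point dilutions.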

[19] = qHTS of pediatric cancer cell lines to identify multiple opportunities for drug repurposing: Primary screen for SK-N-SH cells (AID 1347098); also: nearly all actives have a fitted effect of over 65% in size; also: potency is read from the fitted curve at half-maximal effect
Method in brief: as §3

[20] = qHTS of pediatric cancer cell lines to identify multiple opportunities for drug repurposing: Confirmatory screen for SJ-GBM2 cells (AID 1347116); also: potency is read from the fitted curve at half-maximal effect; nearly all actives have a fitted effect of over 60% in size
Method in brief: as §4

Measured: Potency

CCCCCCCCc1ccc(O)cc1
active: [2] 39000 nM | [5] 25400 nM
inactive: [1] | [3] | [4] | [6] | [7] | [8] | [9]

COc1ccc2c(c1)[C@]13CCCCC1C(C2)N(C)CC3 (some centres undefined)
inactive: [1] | [2] | [10] | [11] | [4] | [6] | [7] | [8] | [12] | [9]

COc1cc2cc(c1Cl)N(C)C(=O)C[C@H](OC(=O)C(C)C)[C@]1(C)O[C@H]1[C@H](C)[C@@H]1C[C@@](O)(NC(=O)O1)[C@H](OC)C=CC=C(C)C2
active: [2] 662 nM | [10] 1 nM | [5] 1 nM | [13] 65700 nM | [14] 1 nM | [15] 1.6 nM | [16] 3.7 nM | [17] 1 nM | [18] 0.4 nM
inactive: [1] | [4] | [7] | [8] | [12] | [9]

CC1=NN=C(c2ccc(N)cc2)c2cc3c(cc2C1)OCO3
inactive: [1] | [2] | [10] | [11] | [4] | [5] | [7] | [8] | [9]

CCNC(=O)CC1N=C(c2ccc(Cl)cc2)c2cc(OC)ccc2-n2c(C)nnc21 (centres undefined)
inactive: [1] | [8]
active: [19] 15200 nM | [3] 14800 nM | [10] 10500 nM | [5] 21700 nM | [6] 5900 nM

CCCCC(CC)COC(=O)c1ccccc1C(=O)OCC(CC)CCCC (centres undefined)
inactive: [1] | [3] | [10] | [11] | [4] | [5] | [6] | [7] | [8] | [9]

O=C(NCC1CCOCC1)c1cnc(Nc2ccc(Cl)cc2Cl)nc1C(F)(F)F
active: [19] 6070 nM | [3] 9350 nM | [7] 29600 nM
inactive: [1] | [4] | [8] | [12]

COC(=O)c1cncn1C(C)c1ccccc1 (centres undefined)
inactive: [1] | [19] | [3] | [10] | [11] | [4] | [5] | [7] | [8] | [12] | [9]

ClC1=C(Cl)[C@]2(Cl)[C@@H]3[C@@H]4C[C@@H]([C@H]5O[C@@H]45)[C@@H]3[C@@]1(Cl)C2(Cl)Cl
inactive: [1] | [8] | [12]
active: [2] 38600 nM | [5] 28200 nM

O=[N+]([O-])/N=C1\NCCN1Cc1ccc(Cl)nc1
not listed: [2] | [13] | [14] | [15] | [16] | [17] | [18] | [20]
inactive: all other assays above

Nc1ccc(Sc2ccc(N)cc2)cc1
not listed: [2] | [13] | [14] | [15] | [16] | [17] | [18] | [20]
inactive: all other assays above

O=C(N[C@H]1CN2CCC1CC2)c1ccc(Cl)cc1
inactive: [1] | [10] | [11] | [15] | [16] | [17]
active: [19] 6810 nM | [3] 2640 nM | [6] 26400 nM | [13] 16500 nM | [14] 1650 nM | [20] 585 nM | [18] 1650 nM

C[C@]12CCC(=O)C(O)=C1CC[C@@H]1[C@H]3CCC(=O)[C@@]3(C)CC[C@@H]12
inactive: [1] | [19] | [10] | [11] | [4] | [6] | [7] | [8]

CC=C(C)C(=O)N[C@@H](c1ccccc1)[C@@H](O)C(=O)O[C@H]1C[C@@]2(O)[C@@H](OC(=O)c3ccccc3)[C@@H]3[C@]4(OC(C)=O)CO[C@@H]4C[C@H](O)[C@@]3(C)C(=O)[C@H](OC(C)=O)C(=C1C)C2(C)C
active: [2] 13.2 nM | [10] 1 nM | [5] 1 nM | [14] 32.9 nM | [17] 52.2 nM
inactive: [1] | [4] | [8] | [12]

CCOC(=O)Nc1ccc(NCc2ccc(F)cc2)cc1N
inactive: [1] | [2] | [11] | [4] | [5] | [7] | [8]
